Laboratory results published in PubChem BioAssay (NCI).
Several values for one entry are separate records, joined by “and”; a condition that tells them apart may be missing. Equal entries are not always repeated. Compounds without any hit were thinned out: in the full panel of roughly 79,000, 15% have a hit. Where a structure was tested more than once in an assay, its records may differ in their call. Activity calls are given as the source filed them. Rule as the data show it: active = growth inhibition above about 70%; inactive = the rest. Where a SMILES comes first, the peptide text is derived from it. The star is where a group is joined. Boc = CC(C)(C)OC(=O)*

Columns and labels:
[1] = NCI Yeast Anticancer Drug Screen. Data for the rad50 strain (AID 155);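 also: 0% = growth of vehicle-only cultures of the same strain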; details: S. cerevisiae rad50 strain growth inhibition; at 50.0 µM; stronger effect = higher value
Outline: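 Inhibition values express reduced yeast growth in compound-treated cultures relative to vehicle-treated controls.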

[2] = NCI Yeast Anticancer Drug Screen. Data for the mec2-1 strain (AID 157); details: S. cerevisiae mec2-1 strain, at 50.0 µM, stronger effect = higher value
Outline: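 Mutant yeast (mec2-1) grown with compound; growth inhibition relative to vehicle control reported.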

[3] = NCI Yeast Anticancer Drug Screen. Data for the sgs1 mgt1 strain (AID 161);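 also: 0% = growth of cultures given vehicle only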; details: S. cerevisiae sgs1 mgt1 strain, at 50.0 µM, stronger effect = higher value
Outline: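 Yeast cells carrying a defined DNA-repair defect were exposed to test compounds. Growth inhibition was measured relative to vehicle-treated controls.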

[4] = NCI Yeast Anticancer Drug Screen. Data for the cln2 rad14 strain (AID 165);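 also: 0% = growth equal to vehicle treated cultures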; details: S. cerevisiae cln2 rad14 strain, at 50.0 µM, stronger effect = higher value
Outline: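 Readout is yeast growth inhibition versus vehicle-treated controls, using a strain with cln2 and rad14 alterations exposed to compound.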

[5] = NCI Yeast Anticancer Drug Screen. Data for the bub3 strain (AID 167); details: S. cerevisiae bub3 mutant strain, at 50.0 µM, stronger effect = higher value
Outline: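 Steps: expose the mutant yeast strain to compound; grow alongside vehicle-treated cultures; measure growth; express inhibition against the vehicle cultures.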

[6] = NCI Yeast Anticancer Drug Screen. Data for the mlh1 rad18 strain (AID 175); details: S. cerevisiae mlh1 rad18 strain growth inhibition; at 50.0 µM; stronger effect = higher value
Outline: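 Genetically defined yeast (DNA repair-deficient) exposed to compounds; growth inhibition determined relative to vehicle.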

Measured: growth inhibition

O=c1nc(-c2ccccc2)cc(CC(O)(c2ccc(C(F)(F)F)cc2)c2ccc(Cl)c(Cl)c2)[nH]1 (stereo unspecified)
inactive: [1] 1.8% and 28.8% | [2] 15% and 15.4% | [3] 5.55% and 25.8% | [4] -17.8% and -26.6% | [5] 25.7% and 54.4% | [6] 8.35% and 11.3%

CCOC(=O)CNC(=O)C(Cc1ccccc1)NC(=O)c1ccccc1N (stereo unspecified)
inactive: [1] 14% and 12.7% | [2] -1.7% and -2.6% | [3] -0.1% and 9.95% | [4] -5.4% and -6.3% | [5] 8.7% and 4.45% | [6] 7.25% and 4.15%

COC(=O)C(Cc1ccccc1)NC(=O)C(CNC(=O)OCc1ccccc1)C(=O)OCc1ccccc1 (stereo unspecified)
inactive: [1] 16.2% and -13.2% | [2] -5.6% and -6.65% | [3] -1.9% and -8.85% | [4] 0.65% and -3.55% | [5] -3.5% and -20.5% | [6] -11.1% and -10.2%

CCOC1(C)OC2OC(COC(c3ccccc3)(c3ccccc3)c3ccccc3)C(O)C(O)C2O1 (stereo unspecified)
76.2% (active) and 27.6% (inactive): [5]
95.2% (active) and 54.7% (inactive): [3]
inactive: [1] 63% and 48.6% | [2] 28.9% and 6.85% | [4] 24.9% and 28.4% | [6] 50.9% and 50%

CN(C)CC1CCCC(CN(C)C)C1=O (stereo unspecified)
inactive: [1] -13.4% and -21.9% | [2] 26.9% and -9.95% | [3] -16% and -39.5% | [4] 33% and -30.4% | [5] -16.1% and -22.1% | [6] -2% and -13.8%

C=C1C(=O)OC2C1CCC(C)C1CCC(=O)OC12C (stereo unspecified)
inactive: [1] 50.9% and -7.2% | [2] 58.8% and -1.4% | [3] 43.1% and 17.2% | [4] 35% and 18.6% | [5] 64% and 13.6% | [6] 54.5% and 3.8%

CC1C(=O)c2cc3c(cc2CCN(C)Cc2c1ccc1c2OCO1)OCO3 (stereo unspecified)
inactive: [1] 13.9% and 3.4% | [2] -16.4% and 5.75% | [3] -10.2% and 7.3% | [4] -3.65% and -3.7% | [5] -29.9% and -12.9% | [6] -31.8% and 14.6%

COC1OCC(OC(=O)c2ccccc2)C(OC(=O)c2ccccc2)C1OC(=O)c1ccccc1 (stereo unspecified)
inactive: [1] 7.5% and 19.6% | [2] 1.15% and -3.25% | [3] 15.7% and -3.7% | [4] 19.5% and -0.3% | [5] -1.55% and -3.65% | [6] 6.15% and -8.55%

C=CCN(CC=C)c1nc2ccccc2c(=O)[nH]1
inactive: [1] 39.6% and -6.7% | [2] 24.2% and -3.7% | [3] 22.5% and -3.8% | [4] 7.9% and -60.1% | [5] -2.25% and -12.4% | [6] 17.2% and 0.45%

COC(=O)C(C)(C)O
inactive: [1] -1.2% and 20.4% | [2] 8.2% and -28.9% | [3] -4.15% and -12% | [4] -26.9% and -75.2% | [5] 1.95% and -19.1% | [6] 3.1% and 1.55%

[Cl][Pr]([Cl])[Cl]
inactive: [1] 21.9% and 19.1% | [2] -7.65% and 5.55% | [3] -3.4% and 33.6% | [4] 1.6% and 19.1% | [5] 7.65% and 22.9% | [6] 1.4% and 42.2%

O=[N+]([O-])c1cc(S(=O)(=O)O)ccc1Cl
inactive: [1] -9.65% and 14.6% | [2] 3.25% and -1.15% | [3] -9.3% and -7.65% | [4] 9.2% and 12.7% | [5] 0.1% and 6.25% | [6] 15.2% and 14.8%

CSCCC(N)C(=O)NCC(=O)O (stereo unspecified)
inactive: [1] -13.8% and -37.5% | [2] -22.9% and -23.1% | [3] -10.8% and 1.4% | [4] 2.9% and -35.9% | [5] -16.1% and -12% | [6] -11.4% and -8.65%

CCc1ccc(NCc2cc(OC)c(OC)c(OC)c2)cc1
inactive: [1] 22.8% and 3.85% | [2] -3.9% and -6.2% | [3] 25.9% and 33% | [4] -4.45% and -2.55% | [5] 40% and 38.9% | [6] -55.3% and -23.8%

O=[N+]([O-])c1ccc(NCS(=O)(=O)O)cc1
inactive: [1] 6.95% and -2% | [2] -14.3% and -7.9% | [3] -9.35% and 5.9% | [4] -12.2% and -15.8% | [5] 8.55% and -3.05% | [6] 5.7% and 17.8%

CC(=O)OCC1OC(n2c(=S)n(-c3ccc(C)cc3)c(=O)c3ccccc32)C(OC(C)=O)C(OC(C)=O)C1OC(C)=O (stereo unspecified)
inactive: [1] 2.2% and 32% | [2] 6.1% and 18.4% | [3] -11.1% and 15.9% | [4] 21% and 21.2% | [5] -6.65% and 14.7% | [6] -9.4% and 4.9%

CC(Br)C(=O)NC(Cc1ccccc1)C(=O)O (stereo unspecified)
inactive: [1] 2.65% and -4.15% and -18.5% | [2] -18.9% and 0.65% and -20.2% | [3] -11.8% and 3% | [4] 16.8% and -25.6% | [5] -17.5% and 8.15% | [6] 25.4% and 5.95% and -9.85%

CC1(C)Cc2[nH]c3ccccc3c2C(C)(C)N1
inactive: [1] -35% and 6.55% | [2] -16.4% and 23.3% | [3] -6.35% and 14.5% | [4] -64% and -6.15% | [5] -4.5% and 12.5% | [6] 3.8% and 10.5%

CC1CCOS(=O)O1 (stereo unspecified)
inactive: [1] 6.55% and -13.5% | [2] -15% and 6.9% | [3] 19.1% and -9.65% | [4] 12.1% and 11.6% | [5] -4.45% and 7.7% | [6] 18.2% and -7%

COC(=O)C(C)NC(=O)C(CCSC)NC(=O)C(Cc1ccccc1)NC(=O)OC(C)(C)C (stereo not drawn) (Boc-Phe-Met-Ala-OMe; configuration not given here)
inactive: [1] -7.05% and 1.75% | [2] -15.3% and 1.15% | [3] 2.4% and 6.3% | [4] 5.05% and 10.7% | [5] 0.15% and -11.9% | [6] 12.4% and -70.9%

COC(=O)c1cccc2c[n+]3c(cc12)-c1[nH]c2cc(OC)ccc2c1CC3
inactive: [1] 4.55% and 53% | [2] -16.9% and 8.8% | [3] -0.05% and 21.1% | [4] -8.05% and -7.6% | [5] 4.6% and 13.1% | [6] 14.6% and 13.7%
